# Among all 30,000 compounds or so, about 110 (0.37%) were called active. This is one part of a sample in which actives are shown more often than they occur. Values without a mark were called inactive.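 Rule for the calls: active = delta delta Cp rounded down to an integer at or above 3, about 3 SD of DMSO wells; inactive = the rest.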
# Assay: YB-1 transcript reduction by qRT-PCR – cell-based, fluorescence, primary screen (AID 434959);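 note: higher means less YB-1 transcript or more CDIP transcript relative to DMSO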
# Settings: U2OS, qRT-PCR YB-1 vs CDIP delta delta Cp, 16 h; active compounds read high; zero = DMSO, each unit about twofold
row,Compound,delta Cp (YB-1 minus CDIP)
1,C[C@@H]1CN([C@@H](C)CO)C(=O)c2cccc(NC(=O)Nc3cccc4ccccc34)c2O[C@@H]1CN(C)CC1CC1,0.192
2,COc1ccc(CN(C)C[C@@H]2Oc3c(NC(=O)C4CC4)cccc3C(=O)N([C@@H](C)CO)C[C@H]2C)cc1,-0.213
3,C[C@H](CO)N1C[C@H](C)[C@H](CN(C)C(=O)Nc2ccccc2)Oc2ccc(NC(=O)CCN3CCOCC3)cc2CC1=O,-0.228
4,COc1ccc(NC(=O)N(C)C[C@H]2Oc3ccc(NC(=O)Nc4ccc5c(c4)OCO5)cc3C(=O)N([C@H](C)CO)C[C@H]2C)cc1,0.191
5,C[C@@H]1CN([C@H](C)CO)C(=O)c2cccc(NC(=O)CCCCCC(=O)Nc3ccccc3N)c2O[C@@H]1CN(C)C(=O)Nc1ccccc1,0.438
6,CC(=O)N1[C@@H](c2ccc(C)cc2)SC(C)(C)[C@@H]1C(=O)O,-0.179
7,O=C(O)CCCCCC(=O)N/N=C/c1ccncc1Br,-0.0121
8,C[C@@H]1CN([C@@H](C)CO)C(=O)CCCn2nncc2CO[C@H]1CN(C)C(=O)Nc1ccc(C(F)(F)F)cc1,-0.177
9,C[C@@H]1CN([C@H](C)CO)C(=O)Cc2cc(NC(=O)Cn3cnnn3)ccc2O[C@@H]1CN(C)S(=O)(=O)c1ccc(F)cc1,0.145
10,C[C@H](CO)N1C[C@H](C)[C@H](CN(C)S(=O)(=O)c2ccccc2)Oc2c(NC(=O)CCCCCC(=O)Nc3ccccc3N)cccc2C1=O,0.187
11,C[C@@H]1CN([C@@H](C)CO)C(=O)CCCn2nncc2CO[C@@H]1CN(C)Cc1ccccc1,0.131
12,C[C@@H]1CN([C@@H](C)CO)C(=O)c2cc(NC(=O)Cc3ccccc3)ccc2O[C@@H]1CN(C)S(=O)(=O)c1ccccc1,0.109
13,CC(C)(C)c1ccc(-c2[nH]nc(NC(=O)c3ccccc3Cl)c2Br)cc1,0.0133
14,C=CCN1C(=O)[C@]2(O[C@H](CCn3cc(CCO)nn3)[C@@H]([Si](C)(C)c3ccc(OC)cc3)[C@@H]2C)c2cc(N3CCOC3=O)ccc21,-0.00312
15,Oc1ccc2c(c1)OCC1c3cc4c(cc3OC21)OCO4 (centres undefined),0.271
16,C[C@H]1CN([C@@H](C)CO)C(=O)Cc2cc(N(C)C)ccc2O[C@@H]1CN(C)Cc1ccc(-c2ccccc2)cc1,0.0659
17,CC(C)NC(=O)N(C)C[C@H]1Oc2ccc(NC(=O)CCCCCC(=O)Nc3ccccc3N)cc2CC(=O)N([C@@H](C)CO)C[C@H]1C,0.0201
18,C[C@H]1CN([C@@H](C)CO)C(=O)Cc2cc(NC(=O)C3CC3)ccc2O[C@H]1CN(C)S(=O)(=O)c1ccc(Cl)cc1,0.415
19,CC1(C)CC(=O)c2ccc(O)cc2O1,1.96
20,C[C@@H]1CN([C@H](C)CO)C(=O)CCCn2nncc2CO[C@@H]1CN(C)C(=O)OCc1ccccc1,0.0587

row,Compound,delta Cp (YB-1 minus CDIP)
1,C[C@H]1CN([C@@H](C)CO)C(=O)c2cccc(NC(=O)Nc3ccccc3)c2O[C@H]1CN(C)C(=O)Nc1cccc2ccccc12,0.0743
2,O=C(CCCCCCC(=O)Nc1ccccc1O)N/N=C/c1ccc(C(F)(F)F)cc1,-0.34
3,Cc1noc(C)c1S(=O)(=O)Nc1ccc2c(c1)CC(=O)N([C@@H](C)CO)C[C@H](C)[C@H](CN(C)S(=O)(=O)c1ccc(Cl)cc1)O2,0.105
4,Cc1ccc(C(=O)c2coc3ccc(O)c(CN(C)C)c23)cc1,0.308
5,Cc1ccc(S(=O)(=O)N(C)C[C@@H]2OCCCC[C@@H](C)Oc3ccc(NS(=O)(=O)c4ccccc4)cc3C(=O)N([C@H](C)CO)C[C@@H]2C)cc1,-0.0955
6,CC1=COC(O[C@@H]2O[C@H](CO)[C@@H](O)[C@H](O)[C@H]2O)C2C1CC(O)C2CO (some centres undefined),-0.367
7,C[C@@H]1CCCCO[C@H](CN(C)C(=O)Nc2cccc3ccccc23)[C@@H](C)CN([C@H](C)CO)C(=O)c2cc(NC(=O)Nc3ccc4c(c3)OCO4)ccc2O1,0.427
8,C[C@H](CO)N1C[C@H](C)[C@H](CN(C)CC2CCCCC2)Oc2ccc(NC(=O)CCCCCC(=O)Nc3ccccc3N)cc2CC1=O,-0.217
9,C[C@H]1CN([C@@H](C)CO)C(=O)Cc2cc(NC(=O)Nc3ccc(F)cc3)ccc2O[C@H]1CN(C)S(=O)(=O)c1ccccc1,-0.124
10,[N-]=[N+]=Nc1ccccc1C[C@@]1(C(=O)NCc2ccccc2)N=C(c2ccc(OCCCO)cc2)O[C@@H]1c1ccccc1,-0.629
11,CCc1c(C)n([O-])c2c([n+]1=O)CCCCC2,6.44 (active)
12,CNC[C@@H]1Oc2ncc(-c3ccc(F)cc3)cc2C(=O)N([C@H](C)CO)C[C@@H]1C,-0.148
13,CCOC(=O)c1cc(=O)c2ccc(OCc3ccccc3)cc2o1,0.522
14,C[C@H]1CN([C@@H](C)CO)C(=O)CCCn2cc(nn2)CO[C@@H]1CN(C)S(=O)(=O)c1ccc(-n2cccn2)cc1,-0.848
15,C[C@H](CO)N1C[C@H](C)[C@H](CN(C)CC2CCCCC2)Oc2ccc(NC(=O)CCN3CCOCC3)cc2CC1=O,0.315
16,C[C@@H]1CCCCO[C@H](CN(C)C(=O)NC2CCCCC2)[C@@H](C)CN([C@H](C)CO)C(=O)c2cc(NS(C)(=O)=O)ccc2O1,0.322
17,COCCOC(=O)N1C(=O)[C@@]2(c3cc(C#CCC(C(=O)OC)C(=O)OC)ccc31)[C@H](c1ccc(OCCO)cc1)N1[C@H](c3ccccc3)[C@H](c3ccccc3)OC(=O)[C@H]1[C@@H]2C(N)=O,-0.585
18,Cc1ccc(S(=O)(=O)Nc2ccc3c(c2)C(=O)N([C@@H](C)CO)C[C@@H](C)[C@H](CN(C)CC2CC2)O3)cc1,-0.0524
19,C[C@@H]1CN([C@@H](C)CO)C(=O)c2cccc(NC(=O)Nc3ccc4c(c3)OCO4)c2O[C@H]1CN(C)C(=O)Nc1cccc2ccccc12,0.0736

# — PubChem BioAssay AID434959 (Broad Institute, 2010)
